Test results reported in PubChem BioAssay (NCI).
This is part of a sample that, as a whole, favours compounds with a hit. Of some 83,000 tested, about 20% had one in any assay.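 Activity criterion: percent growth below 10, measured after cells in 96-well plates were exposed to a single compound concentration for 48 hours.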 Unmarked numbers belong to inactive results. Activity calls are given as the source filed them.

Key:
Test in all cases: NCI-60 one-dose screen, 48 h (100 = growth as untreated, 0 = no growth, -100 = all killed)
[1] = tested on: RPMI-8226 leukemia; settings: 10 µM unless noted
[2] = tested on: OVCAR-8 ovarian; settings: 10 µM unless noted
[3] = tested on: OVCAR-5 ovarian; settings: 10 µM unless noted
[4] = tested on: OVCAR-4 ovarian; settings: 10 µM unless noted
[5] = tested on: SK-OV-3 ovarian; settings: 10 µM unless noted
[6] = tested on: IGROV1 ovarian; settings: 10 µM unless noted
[7] = tested on: OVCAR-3 ovarian; settings: 10 µM unless noted
[8] = tested on: HS 578T breast; settings: 10 µM unless noted
[9] = tested on: NCI/ADR-RES ovarian; settings: 10 µM unless noted
[10] = tested on: T-47D breast; settings: 10 µM unless noted
[11] = tested on: BT-549 breast; settings: 10 µM unless noted
[12] = tested on: MDA-MB-435 melanoma; settings: 10 µM unless noted
[13] = tested on: SW-620 colon; settings: 10 µM unless noted
[14] = tested on: MCF7 breast; settings: 10 µM
[15] = tested on: HCT-116 colon; settings: 10 µM unless noted
[16] = tested on: HCC-2998 colon; settings: 10 µM unless noted
[17] = tested on: KM12 colon; settings: 10 µM unless noted

| SMILES | growth [1] | growth [2] | growth [3] | growth [4] | growth [5] | growth [6] | growth [7] | growth [8] | growth [9] | growth [10] | growth [11] | growth [12] | growth [13] | growth [14] | growth [15] | growth [16] | growth [17] |
| --- | --- | --- | --- | --- | --- | --- | --- | --- | --- | --- | --- | --- | --- | --- | --- | --- | --- |
| CN1CCN(Cc2ccc(NC(=O)c3[nH]ncc3Nc3cc(OC4CCCC4)ncn3)cc2)CC1 | 16.9% | 42.6% | 50.5% | 59.2% | 4.89% (active) | 35% | 11.2% | 32.8% | 44% | 64.1% | 12.5% | 41.5% | 15.8% | 10.7% | 4.66% (active) | 28.7% | 21.9% |
| COc1ccc(S(=O)(=O)N(Cc2ccc3c(n2)C=CC(C)(C)O3)C2CCC2)cc1OC | -47.2% (active) | 2.69% (active) | 27.2% | -13.8% (active) | -3.43% (active) | -23.9% (active) | -26.6% (active) | 12.8% | 6.95% (active) | 0.329% (active) | -25.2% (active) | -34.7% (active) | 3.81% (active) | 2.14% (active) | -5.68% (active) | -1.63% (active) | -1.42% (active) |
| CC(=O)c1ccc(Cc2ccc(C(C)=O)s2)s1 | 95.2% | 107% | 100% | 96.5% | 109% | 96.1% | 100% | 109% | 106% | 96.7% | 110% | 107% | 103% | 85.1% | 103% | 104% | 95.2% |
| COc1cc(C(C)n2cc(-c3ccccc3)nn2)ccc1OC1CCCCC1 (stereo unspecified) | 35% | 55.3% | 92.6% | 55.2% | 73.4% | 77.2% | 67.6% | 91.4% | 49.3% | 58.8% | 69.3% | 68.1% | 75.5% | 49.8% | 42.5% | 81.4% | 77.9% |
| Cc1c(C(=O)OCCO)cc(-c2ccc(Cl)cc2)n1-c1ccc(Cl)cc1Cl | 84.9% | 83.8% | 84.1% | 97.3% | 72.7% | 90.2% | 91.9% | 81.3% | 77.1% | 62% | 92.8% | 4.72% (active) | 67.3% | 44.3% | 60.3% | 100% | 52.4% |
| O=C1NC(=S)NC(=O)C1=Cc1cn(Cc2cn(Cc3cccc4ccccc34)nn2)c2ccccc12 | 104% | 102% | 89.6% | 92.2% | 111% | 82.6% | 102% | 81.9% | 96.5% | 105% | 101% | 94.8% | 93.4% | 95.4% | 106% | 100% | 97.2% |
| Cc1sc2ncnc(Sc3nc4ccccc4[nH]3)c2c1C | -27.1% (active) | -66.1% (active) | -58.6% (active) | -15.4% (active) | -23.1% (active) | -76.5% (active) | -86.1% (active) | -27.5% (active) | 20.1% | -55.4% (active) | 47.2% | -92.9% (active) | -78.2% (active) | -70.2% (active) | -71.2% (active) | -91.4% (active) | -90.1% (active) |
| COc1cccc2cc(N(C)c3nc(C)nc4ccsc34)ccc12 | 12.5% | 6.47% (active) | 43.7% | 35.5% | 22.9% | 15.5% | 3.88% (active) | 17.7% | -6.94% (active) | 60% | 13.3% | -16.1% (active) | 22.3% | 16.9% | -0.926% (active) | 7.08% (active) | -1.06% (active) |
| OC(CNC1CCCCC1)Cn1c2ccc(I)cc2c2cc(I)ccc21 (stereo unspecified) | 52.2% | 70.9% | 82.9% | 77% | 91.6% | 70.8% | 65.7% | 79.6% | 62.8% | 81.3% | 85.9% | 66.9% | 79.5% | 69.9% | 65.2% | 94.3% | 74.5% |
| COc1cc(/C=C/C(=O)N2c3ccccc3CC2C)c(OC)c2c1OCO2 (stereo unspecified) | 88.6% | 96.9% | 87.1% | 96.6% | 122% | 105% | 103% | 96.2% | 81.5% | 77.2% | 97.7% | 85.8% | 93.8% | 91.6% | 97.2% | 100% | 93.8% |
| CCOC(=O)C1=CN(C)C=C(C(=O)OCC)C1c1cc(Br)c(OCC)c(OC)c1 | 8.87% (active) | 56.8% | 63.5% | 54.9% | 86.4% | 35.6% | 64.9% | 62.9% | 73% | 74.9% | 84.9% | 15.6% | 48.6% | 14.7% | 43.9% | -16.5% (active) | 48.4% |
| Cc1nc(Nc2cn[nH]c2C(=O)Nc2ccc(CN3CCN(C)CC3)cc2)c2ccsc2n1 | 79% | 102% | 136% | 82.5% | 64.4% | 77.2% | 91.3% | 66.8% | 110% | 91.7% | 88.5% | 87.1% | 114% | 59.9% | 52.4% | 95.3% | 27.4% |
| COc1ccc(-c2c(-c3ccc(OC)c(O)c3)cnc3ncnn23)cc1 | 108% | 101% | 103% | 104% | 110% | 110% | 112% | 104% | 102% | 103% | 102% | 108% | 99.1% | 95.2% | 98% | 109% | 102% |
| CC1=CCC(OC(=O)C(C)(C)CCC(O)(C(=O)OC2(C(C)C)CCC3(C)OC3C2)C(C)C)(C(C)C)CC1 (stereo unspecified) | -37.8% (active) | -41.7% (active) | -77.9% (active) | -84.1% (active) | -92.2% (active) | -60.5% (active) | -97% (active) | -7.09% (active) | -9.23% (active) | -55.2% (active) | -88.6% (active) | -98% (active) | -62.1% (active) | -61.1% (active) | -41.2% (active) | -72.8% (active) | -79% (active) |
| Cc1ccc(Cc2cnc(NC(=O)CN3C(=O)/C(=C\c4ccccc4)SC3=S)s2)cc1 | 105% | 102% | 101% | 99% | 104% | 105% | 112% | 102% | 107% | 98.8% | 117% | 107% | 107% | 95.8% | 103% | 105% | 103% |
| CN(C)c1ccc(N=Cc2ccc(N3CCOCC3)cc2)cc1 | 47.5% | 62.7% | 111% | 19.1% | 94.7% | 117% | -4.05% (active) | 107% | 83.1% | 94.4% | 95.1% | 74.1% | 44.2% | 39% | 67.6% | 54.2% | 59.5% |
| CC(=O)Nc1nc2c(s1)CCc1c-2cn(S(=O)(=O)c2ccccc2)c1-c1ccccc1 | 57.7% | 79.7% | 97.4% | 84.3% | 101% | 97.2% | 80.5% | 91.3% | 49.7% | 49.3% | 97.7% | 59.7% | 79.5% | 54.2% | 57.9% | 80.4% | 54.9% |
| CC1=C(CC(=O)c2cccc([N+](=O)[O-])c2)C(=O)c2ccccc2C1=O | -7.18% (active) | 9.43% (active) | 37.5% | -89.2% (active) | 30.5% | -61.1% (active) | -94% (active) | -20.6% (active) | 30.9% | -10.2% (active) | 2.6% (active) | -56.1% (active) | -41.2% (active) | 7.59% (active) | 9.03% (active) | 96.9% | 7.77% (active) |
